# Data as given in PubChem BioAssay (EPA / NIEHS).
# Inconclusive results are not listed. Activity calls are given as the source filed them. The calls were made as follows, unless noted: active = hit-call score of the fitted dose curve at least 0.9, where 1 is the maximum; inconclusive = response in the unintended direction; inactive = score below 0.9.
# Tests used:
# [1] = tested on: Sodium/Iodide Symporter (NIS), SLC5A5 (gene 6528); test: CPHEA_Stoker_NIS_Inhibition_RAIU: CPHEA's Radioactive Iodide Uptake (RAIU) Assay for Sodium/Iodide Symporter (NIS) Inhibition, Stoker and Laws Labs (AID 2283841)
# Outline: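 Iodide uptake read as CPM of intracellular 125I (final 329 pM) after 2 h room-temperature exposure in HEPES-buffered HBSS, pH 7.4. Human NIS-expressing HEK293T cells; six concentrations 0.001–100 uM, 0.5% DMSO, normalised to DMSO wells.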
# [2] = CEETOX_H295R_11DCORT_noMTC: CeeTox H295R High-throughput Steroidogenesis Assay for 11-Deoxycortisol (11DCORT), maximum tolerated concentration (MTC) filtered results only (AID 2283911; active = hit-call score of the fitted dose curve at least 0.9, where 1 is the maximum; inactive = score below 0.9); conditions: actives raise or lower the signal
# Outline: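 Readout is 11-deoxycortisol in culture medium by reverse-phase HPLC with MS/MS, after 48 h chemical treatment of forskolin-primed H295R cells. Values are relative to DMSO and unfiltered for cytotoxicity.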
# [3] = CEETOX_H295R_OHPREG_noMTC: CeeTox H295R High-throughput Steroidogenesis Assay for OH-Pregnenolone (OHPREG), maximum tolerated concentration (MTC) filtered results only (AID 2283912; active = hit-call score of the fitted dose curve at least 0.9, where 1 is the maximum; inactive = score below 0.9); conditions: actives raise or lower the signal
# Outline: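 Steroidogenesis in H295R cells (OECD 456, modified): after 48 h forskolin priming and 48 h chemical treatment, secreted 17alpha-hydroxypregnenolone is measured by HPLC-MS/MS. Activity is fitted in both directions against DMSO; concentrations are not filtered by MTT-based MTC.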
# [4] = CEETOX_H295R_OHPROG_noMTC: CeeTox H295R High-throughput Steroidogenesis Assay for OH-Progesterone (OHPROG), maximum tolerated concentration (MTC) filtered results only (AID 2283914; active = hit-call score of the fitted dose curve at least 0.9, where 1 is the maximum; inactive = score below 0.9); conditions: actives raise or lower the signal
# Outline: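 Forskolin 10 uM, 48 h prestim → test cmpd in DMSO (0.1% final), 48 h → medium MTBE extraction → LC-MS/MS quant of 17alpha-OH-progesterone. Bidirectional fit vs DMSO; no MTT-based MTC filtering.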
# [5] = CEETOX_H295R_ANDR_noMTC: CeeTox H295R High-throughput Steroidogenesis Assay for Androstenedione (ANDR), maximum tolerated concentration (MTC) filtered results only (AID 2283915; active = hit-call score of the fitted dose curve at least 0.9, where 1 is the maximum; inactive = score below 0.9); conditions: actives raise or lower the signal
# Outline: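 H295R cells, passage 10 or below, prestimulated 48 h with 10 uM forskolin, then exposed 48 h to chemical in 0.1% DMSO. Medium androstenedione extracted with MTBE, quantified by HPLC-MS/MS; concentrations not MTC-filtered; bidirectional fit versus DMSO.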
# [6] = CEETOX_H295R_CORTISOL_noMTC: CeeTox H295R High-throughput Steroidogenesis Assay for Cortisol, maximum tolerated concentration (MTC) filtered results only (AID 2283916; active = hit-call score of the fitted dose curve at least 0.9, where 1 is the maximum; inactive = score below 0.9); conditions: actives raise or lower the signal
# Outline: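 Cortisol secretion measured by LC-MS/MS after 48 h chemical treatment (final 0.1% DMSO) of forskolin-primed (10 uM, 48 h) H295R cells; gain or loss fitted relative to DMSO, without maximum-tolerated-concentration filtering.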
# [7] = CEETOX_H295R_CORTIC_noMTC: CeeTox H295R High-throughput Steroidogenesis Assay for Corticosterone (CORTIC), maximum tolerated concentration (MTC) filtered results only (AID 2283917; active = hit-call score of the fitted dose curve at least 0.9, where 1 is the maximum; inactive = score below 0.9); conditions: actives raise or lower the signal
# Outline: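 Following OECD 456 with minor changes, H295R cultures received 10 uM forskolin for 48 h, then test chemical at 0.1% DMSO for 48 h. Media steroids were extracted and measured by LC-MS/MS.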
# [8] = tested on: frog Estrogen Receptor (ER2), gene 100174814; test: ATG_frER2_XSP2: Attagene TRANS-FACTORIAL Multi-Species (XSP2) HepG2 Assay for frog Estrogen Receptor (ER2) (AID 2283828)
# Outline: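 Multiplexed transactivation in HepG2: frog estrogen receptor fused to Gal4 drives a UAS reporter. Signal is reporter mRNA after 24 h treatment.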
# [9] = biological target: Peroxisome proliferator-activated receptor gamma (Homo sapiens) (UniProt P37231); test: ATG_hPPARg_XSP2: Attagene TRANS-FACTORIAL Multi-Species (XSP2) HepG2 Assay for human Peroxisome Proliferator-activated Receptor gamma (PPARg) (AID 2283829);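 also: actives raise reporter mRNA above DMSO so AC50 reflects PPARg activation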
# Outline: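 Multiplexed transactivation in transfected HepG2 liver cells. Gal4-chimeric receptor activity reported as induced reporter transcript after 24 h.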
# [10] = biological target: mouse Peroxisome Proliferator-activated Receptor gamma (PPARg), Pparg (gene 19016) (UniProt P37238); test: ATG_mPPARg_XSP2: Attagene TRANS-FACTORIAL Multi-Species (XSP2) HepG2 Assay for mouse Peroxisome Proliferator-activated Receptor gamma (PPARg) (AID 2283830);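 also: hits are gains in reporter mRNA above DMSO so AC50 marks activation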
# Outline: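 HepG2 cells transiently transfected with GAL4-UAS reporter units for chimeric NR-Gal4 proteins including mouse PPARg, exposed 24 h; medium contained 3 nM 6-alpha-fluorotestosterone and 1.5 nM norgestrel. Reporter mRNA quantified by RT-PCR, HpaI digestion and capillary electrophoresis, vs DMSO.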
# [11] = biological target: Nuclear receptor subfamily 1 group I member 2 (Mus musculus) (UniProt O54915); test: ATG_mPXR_XSP2: Attagene TRANS-FACTORIAL Multi-Species (XSP1) HepG2 Assay for mouse Pregnane X Receptor (PXR) (AID 2283831)
# Outline: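 Human liver HepG2 cells expressing exogenous receptor-GAL4 chimeras were exposed to test chemicals for 24 h. Induction of reporter mRNA was scored as gain of fluorescence signal over DMSO controls.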
# [12] = biological target: zebrafish Thyroid Hormone Receptor alpha (TRa), thraa (gene 30670) (UniProt Q98867); test: ATG_zfTRa_XSP2: Attagene TRANS-FACTORIAL Multi-Species (XSP1) HepG2 Assay for zebrafish Thyroid Hormone Receptor alpha (TRa) (AID 2283832);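 also: actives raise zebrafish TRa-Gal4 reporter transcript above DMSO baseline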
# Outline: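 Chimeric receptor-Gal4 activity was assessed in transfected human liver HepG2 cells 24 h after dosing, using reporter transcript levels detected by RT-PCR and capillary electrophoresis. DMSO served as baseline.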
# [13] = tested on: zebrafish Peroxisome Proliferator-activated Receptor gamma (PPARg), gene 557037; test: ATG_zfPPARg_XSP2: Attagene TRANS-FACTORIAL Multi-Species (XSP2) HepG2 Assay for zebrafish Peroxisome Proliferator-activated Receptor gamma (PPARg) (AID 2283833);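 also: reporter mRNA from a zebrafish PPARg GAL4 chimera measured by RT-PCR and capillary electrophoresis; actives increase reporter signal over DMSO so AC50 reflects activation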
# Outline: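 Cell-based transactivation of a chimeric zebrafish PPARg-GAL4 receptor was assessed in transiently transfected HepG2 cells after 24 h of treatment. Reporter mRNA induction, detected fluorescently after RT-PCR, was analysed in the positive direction against DMSO.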
# [14] = ATG_M_61_XSP2: Attagene TRANS-FACTORIAL Multi-Species (XSP2) HepG2 Assay for M61 Transcription Factor (Internal Marker) (AID 2283835; active = hit-call score of the fitted dose curve at least 0.9, where 1 is the maximum; inactive = score below 0.9;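 also: reporter mRNA of an internal background marker read by RT-PCR and capillary electrophoresis; active means a rise in signal above the DMSO baseline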)
# Outline: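 First, HepG2 cells are transfected with reporter units under GAL4-UAS control. Next, chemicals are applied for 24 h. Then total RNA is reverse-transcribed, amplified, fluorescently labelled and sized by capillary electrophoresis, with gain of signal scored against DMSO.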
# [15] = biological target: zebrafish Thyroid Hormone Receptor beta (TRb), thrb (gene 30607) (UniProt Q9PVE4); test: ATG_zfTRb_XSP2: Attagene TRANS-FACTORIAL Multi-Species (XSP1) HepG2 Assay for zebrafish Thyroid Hormone Receptor beta (TRb) (AID 2283836)
# Outline: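 Fluorescence of labelled reporter cDNA fragments, separated by capillary electrophoresis, gives mRNA induction from exogenous NR-Gal4 chimeras in transiently transfected HepG2 cells after 24 h dosing; 3 nM 6-alpha-fluorotestosterone and 1.5 nM norgestrel included in the run.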
# zebrafish Thyroid Hormone Receptor alpha (TRa), thraa (gene 30670), sequence (Q98867 whole entry, looked up, the tested form may be a part): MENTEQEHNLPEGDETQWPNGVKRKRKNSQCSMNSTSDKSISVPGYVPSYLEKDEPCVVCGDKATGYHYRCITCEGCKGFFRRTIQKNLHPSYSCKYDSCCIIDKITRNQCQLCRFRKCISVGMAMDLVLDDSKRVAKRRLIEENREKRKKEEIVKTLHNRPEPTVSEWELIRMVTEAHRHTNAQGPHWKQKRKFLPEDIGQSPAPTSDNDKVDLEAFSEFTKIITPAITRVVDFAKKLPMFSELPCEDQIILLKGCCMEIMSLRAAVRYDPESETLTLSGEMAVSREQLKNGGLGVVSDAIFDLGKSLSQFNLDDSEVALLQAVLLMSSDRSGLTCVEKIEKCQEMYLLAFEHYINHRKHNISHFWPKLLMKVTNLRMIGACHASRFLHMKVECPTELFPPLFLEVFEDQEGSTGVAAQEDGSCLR
# mouse Peroxisome Proliferator-activated Receptor gamma (PPARg), Pparg (gene 19016), sequence (P37238 whole entry, looked up, the tested form may be a part): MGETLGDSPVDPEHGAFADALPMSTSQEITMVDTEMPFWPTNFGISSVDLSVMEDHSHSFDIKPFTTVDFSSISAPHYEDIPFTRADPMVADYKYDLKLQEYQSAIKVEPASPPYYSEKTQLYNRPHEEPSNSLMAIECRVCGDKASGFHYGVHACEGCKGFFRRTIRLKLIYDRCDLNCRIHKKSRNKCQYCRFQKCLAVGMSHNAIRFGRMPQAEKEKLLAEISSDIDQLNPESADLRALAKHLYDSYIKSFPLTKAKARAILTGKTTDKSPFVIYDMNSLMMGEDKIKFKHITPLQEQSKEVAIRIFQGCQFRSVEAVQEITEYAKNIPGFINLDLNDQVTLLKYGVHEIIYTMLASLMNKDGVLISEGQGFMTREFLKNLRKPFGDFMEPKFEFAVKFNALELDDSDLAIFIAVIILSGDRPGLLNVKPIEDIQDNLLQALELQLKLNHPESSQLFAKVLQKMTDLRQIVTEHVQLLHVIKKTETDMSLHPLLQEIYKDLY
# zebrafish Thyroid Hormone Receptor beta (TRb), thrb (gene 30607), sequence (Q9PVE4 whole entry, looked up, the tested form may be a part): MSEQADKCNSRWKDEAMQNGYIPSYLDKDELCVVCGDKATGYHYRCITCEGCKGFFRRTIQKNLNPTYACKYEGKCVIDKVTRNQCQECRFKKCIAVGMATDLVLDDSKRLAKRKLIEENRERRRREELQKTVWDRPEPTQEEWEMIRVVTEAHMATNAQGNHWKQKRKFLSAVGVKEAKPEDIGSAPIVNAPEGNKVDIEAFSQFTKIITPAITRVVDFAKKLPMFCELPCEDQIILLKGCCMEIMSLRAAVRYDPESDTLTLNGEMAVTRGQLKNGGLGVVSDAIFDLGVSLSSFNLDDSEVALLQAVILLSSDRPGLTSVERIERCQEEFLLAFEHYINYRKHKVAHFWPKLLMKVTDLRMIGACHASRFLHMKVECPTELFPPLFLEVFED
# Peroxisome proliferator-activated receptor gamma (Homo sapiens), sequence (P37231 whole entry, looked up, the tested form may be a part): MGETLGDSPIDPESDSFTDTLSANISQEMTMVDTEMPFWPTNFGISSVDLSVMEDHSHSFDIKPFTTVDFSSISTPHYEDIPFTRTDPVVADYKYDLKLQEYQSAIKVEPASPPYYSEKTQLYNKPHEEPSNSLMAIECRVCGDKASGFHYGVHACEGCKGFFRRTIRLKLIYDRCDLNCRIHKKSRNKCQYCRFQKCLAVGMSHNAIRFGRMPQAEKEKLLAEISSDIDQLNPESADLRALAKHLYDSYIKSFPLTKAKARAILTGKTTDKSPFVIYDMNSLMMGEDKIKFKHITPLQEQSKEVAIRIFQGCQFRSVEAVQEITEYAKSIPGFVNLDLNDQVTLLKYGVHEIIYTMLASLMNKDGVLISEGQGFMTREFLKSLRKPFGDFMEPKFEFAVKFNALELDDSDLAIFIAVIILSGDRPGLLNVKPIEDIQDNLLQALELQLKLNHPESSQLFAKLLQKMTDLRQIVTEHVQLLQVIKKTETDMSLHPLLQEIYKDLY
# Nuclear receptor subfamily 1 group I member 2 (Mus musculus), sequence (O54915 whole entry, looked up, the tested form may be a part): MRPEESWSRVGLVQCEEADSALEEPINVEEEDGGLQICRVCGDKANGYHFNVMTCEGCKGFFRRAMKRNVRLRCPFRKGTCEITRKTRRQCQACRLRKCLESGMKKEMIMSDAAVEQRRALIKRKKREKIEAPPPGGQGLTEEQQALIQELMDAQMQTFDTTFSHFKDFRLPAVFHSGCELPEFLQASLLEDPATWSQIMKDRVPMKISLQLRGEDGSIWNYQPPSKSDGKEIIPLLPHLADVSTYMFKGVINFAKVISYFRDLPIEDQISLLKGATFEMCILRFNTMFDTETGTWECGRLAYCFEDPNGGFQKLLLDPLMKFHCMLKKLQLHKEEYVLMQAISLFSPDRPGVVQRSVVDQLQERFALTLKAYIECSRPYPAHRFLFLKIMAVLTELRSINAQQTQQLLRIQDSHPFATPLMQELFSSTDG
smiles,measurement,setting,value
CCCCCCC(CCCCCCCCCCC(=O)OCC(COC(C)=O)OC(C)=O)OC(C)=O (configuration not stated),outcome,[1],inactive
Nc1nc(=S)c2[nH]cnc2[nH]1,AC50,[2],44.7 µM (active)
same,AC50,[3],72.9 µM (active)
same,AC50,[4],74.3 µM (active)
same,AC50,[5],77 µM (active)
same,AC50,[6],37 µM (active)
same,AC50,[7],33.3 µM (active)
CC(=O)O[C@]1(C(C)=O)CC[C@H]2[C@@H]3C=C(Cl)C4=CC(=O)[C@@H]5C[C@@H]5[C@]4(C)[C@H]3CC[C@@]21C,outcome,[8],inactive
same,outcome,[9],inactive
same,outcome,[10],inactive
same,AC50,[11],0.686 µM (active)
same,outcome,[12],inactive
same,outcome,[13],inactive
same,outcome,[14],inactive
same,outcome,[15],inactive
same,outcome,[1],inactive
CCC(C)N(C)C(=O)c1cc2ccccc2c(-c2ccccc2Cl)n1 (configuration not stated),AC50,[1],30 µM (active)
